This passage reports growth inhibition results from PubChem BioAssay (NCI).

Assay [1] in a line: NCI Yeast Anticancer Drug Screen. Data for the rad50 strain (AID 155).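 Further: 0% = growth of vehicle-only cultures of the same strain.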 As to conditions: S. cerevisiae rad50 strain growth inhibition, active compounds read high. In short, it runs like this: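 Inhibition values express reduced yeast growth in compound-treated cultures relative to vehicle-treated controls.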
Assay [2] can be described thus: NCI Yeast Anticancer Drug Screen. Data for the mec2-1 strain (AID 157). As to conditions: S. cerevisiae mec2-1 strain, active compounds read high. In short, it runs like this:
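Readout is yeast growth inhibition, normalised to vehicle-treated controls, in the mec2-1 strain exposed to compound.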

Assay [3] in a line: NCI Yeast Anticancer Drug Screen. Data for the sgs1 mgt1 strain (AID 161).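 Further: 0% = growth of cultures given vehicle only.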 As to conditions: S. cerevisiae sgs1 mgt1 strain, active compounds read high. In short, it runs like this: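 Compounds are added to genetically altered yeast, and growth is compared with cultures given vehicle alone to give percent inhibition.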
The nature of assay [4]: NCI Yeast Anticancer Drug Screen. Data for the cln2 rad14 strain (AID 165).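 Further: 0% = growth equal to vehicle treated cultures.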 To be noted: S. cerevisiae cln2 rad14 strain, active compounds read high. In short, it runs like this:
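Relative to vehicle controls, growth inhibition of compound-treated cln2 rad14 yeast was recorded.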

Assay [5] in a line: NCI Yeast Anticancer Drug Screen. Data for the bub3 strain (AID 167). To be noted: S. cerevisiae bub3 mutant strain, active compounds read high. In short, it runs like this:
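Steps: expose the mutant yeast strain to compound; grow alongside vehicle-treated cultures; measure growth; express inhibition against the vehicle cultures.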

Assay [6] in a line: NCI Yeast Anticancer Drug Screen. Data for the mlh1 rad18 strain (AID 175). As to conditions: S. cerevisiae mlh1 rad18 strain growth inhibition, active compounds read high. In short, it runs like this:
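Test agents were incubated with a yeast strain of defined genotype (DNA damage repair defect). Inhibition of growth was derived by comparison with vehicle-exposed cultures.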

Where [7] appears, read: at 5.0 µM (retest, dose inferred, filed as 0.5).
Setting [8] is: at 50.0 µM (retest, dose inferred, filed as 5.0).

Molecules are shown by their SMILES. This is part of a sample that, as a whole, favours compounds with a hit. Of some 79,000 tested, about 15% had one in any assay. Unmarked numbers belong to inactive results. Calls of active or inactive are those of the source. No stated cut-off is given here; in the data, active means growth inhibition above about 70%; inactive means the rest.

With `CCOC(=O)N1CCN(CCCOc2ccc(Cl)cc2Cc2ccccc2)CC1`, the growth inhibition in assay [1] (setting [7]) is 29%; in assay [1] (setting [8]), 100% (active); in assay [1] (at 50.0 µM), 99.7% (active); in assay [2] (setting [7]), 26%; in assay [2] (setting [8]) it was 100% (active); in assay [2] (at 50.0 µM), 99.7% (active). Further, the growth inhibition in assay [3] (setting [7]) was 59%; in assay [3] (setting [8]) it was 100% (active); in assay [3] (at 50.0 µM), 99.8% (active); in assay [4] (setting [7]), 30%; in assay [4] (setting [8]) it was 99% (active); in assay [4] (at 50.0 µM), 99.5% (active). The growth inhibition in assay [5] (setting [7]) was 89% (active); in assay [5] (setting [8]), 100% (active); in assay [5] (at 50.0 µM) it was 99.5% (active); in assay [6] (setting [7]), 24%; in assay [6] (setting [8]) it was 100% (active); in assay [6] (at 50.0 µM) it was 99.7% (active).
Regarding `Cc1c2ccccc2c(CSC(=N)N)c2ccccc12`, the growth inhibition in assay [1] (setting [7]) was 47%; in assay [1] (setting [8]) it was 99% (active); in assay [1] (at 50.0 µM) it was 99.5% (active); in assay [2] (setting [7]), 22%; in assay [2] (setting [8]), 99% (active); in assay [2] (at 50.0 µM), 99.7% (active). Further, the growth inhibition is 9% in assay [3] (setting [7]); 98% (active) in assay [3] (setting [8]); 99.5% (active) in assay [3] (at 50.0 µM); 26% in assay [4] (setting [7]); 99% (active) in assay [4] (setting [8]); 99.5% (active) in assay [4] (at 50.0 µM). Further, the growth inhibition in assay [5] (setting [7]) was 7%; in assay [5] (setting [8]), 99% (active); in assay [5] (at 50.0 µM), 99.4% (active); in assay [6] (setting [7]) it was 30%; in assay [6] (setting [8]) it was 99% (active); in assay [6] (at 50.0 µM), 99.7% (active).
Consider `C/C=C(\C)C(=O)O[C@@H]1CC(C)(C)CC2C3=CCC4[C@]56CC[C@](O)(OC5)C(C)(C)C6CC[C@@]4(C)C3(C)CC[C@]21C(=O)O` (stereo not given in full), for which the growth inhibition in assay [1] (setting [7]) was 53%; in assay [1] (setting [8]), 90% (active); in assay [1] (at 50.0 µM), 86.5% (active); in assay [2] (setting [7]), 67%; in assay [2] (setting [8]) it was 88% (active); in assay [2] (at 50.0 µM), 84.7% (active). Further, the growth inhibition is 55% in assay [3] (setting [7]); 93% (active) in assay [3] (setting [8]); 87.2% (active) in assay [3] (at 50.0 µM); 73% (active) in assay [4] (setting [7]); 94% (active) in assay [4] (setting [8]); 78.8% (active) in assay [4] (at 50.0 µM). The growth inhibition is 70% (active) in assay [5] (setting [7]); 96% (active) in assay [5] (setting [8]); 81.8% (active) in assay [5] (at 50.0 µM); 69% in assay [6] (setting [7]); 94% (active) in assay [6] (setting [8]); 81.2% (active) in assay [6] (at 50.0 µM).
With `CC1C(c2ccc3c(c2)OCO3)c2cc3c(cc2OC1N1CCOCC1)OCO3` (stereo not given), the growth inhibition was 28% in assay [1] (setting [7]); 49% in assay [1] (setting [8]); 21.3% in assay [1] (at 50.0 µM); 19% in assay [2] (setting [7]); 36% in assay [2] (setting [8]); 7.3% in assay [2] (at 50.0 µM). In addition, the growth inhibition in assay [3] (setting [7]) is 17%; in assay [3] (setting [8]), 38%; in assay [3] (at 50.0 µM), -18.1%; in assay [4] (setting [7]), 25%; in assay [4] (setting [8]), 27%; in assay [4] (at 50.0 µM), 3.7%. Moreover, the growth inhibition in assay [5] (setting [7]) is 27%; in assay [5] (setting [8]), 28%; in assay [5] (at 50.0 µM), 18.7%; in assay [6] (setting [7]) it was 27%; in assay [6] (setting [8]) it was 46%; in assay [6] (at 50.0 µM), 20.3%.
As to `O=S(=O)(Nc1ccc2ccccc2c1)c1ccccc1`, the growth inhibition in assay [1] (setting [7]) is -10%; in assay [1] (setting [8]), 98% (active); in assay [1] (at 50.0 µM), 97.7% (active); in assay [2] (setting [7]) it was -21%; in assay [2] (setting [8]) it was 99% (active); in assay [2] (at 50.0 µM) it was 98% (active). For the same molecule, the growth inhibition is 2% in assay [3] (setting [7]); 99% (active) in assay [3] (setting [8]); 97.8% (active) in assay [3] (at 50.0 µM); 7% in assay [4] (setting [7]); 93% (active) in assay [4] (setting [8]); 92.2% (active) in assay [4] (at 50.0 µM). The growth inhibition is -9% in assay [5] (setting [7]); 99% (active) in assay [5] (setting [8]); 97.2% (active) in assay [5] (at 50.0 µM); -18% in assay [6] (setting [7]); 98% (active) in assay [6] (setting [8]); 98% (active) in assay [6] (at 50.0 µM).
Turning to `O=[N+]([O-])c1cc(Cl)c(Cl)cc1NS(=O)(=O)c1ccccc1`, the growth inhibition in assay [1] (setting [7]) was 17%; in assay [1] (setting [8]) it was 45%; in assay [1] (at 50.0 µM) it was 29.1%; in assay [2] (setting [7]), -8%; in assay [2] (setting [8]), 51%; in assay [2] (at 50.0 µM), 49.5%. For the same molecule, the growth inhibition in assay [3] (setting [7]) was 7%; in assay [3] (setting [8]), 58%; in assay [3] (at 50.0 µM) it was 39.4%; in assay [4] (setting [7]), 25%; in assay [4] (setting [8]), 84% (active); in assay [4] (at 50.0 µM), 54.5%. Besides, the growth inhibition in assay [5] (setting [7]) is 9%; in assay [5] (setting [8]), 57%; in assay [5] (at 50.0 µM), 40.4%; in assay [6] (setting [7]) it was 10%; in assay [6] (setting [8]), 76% (active); in assay [6] (at 50.0 µM), 71.2% (active).
`CC(C)C(OC(=O)c1ccc(NCc2cc(O)ccc2O)cc1)C(C)C`: the growth inhibition in assay [1] (setting [7]) was 21%; in assay [1] (setting [8]), 97% (active); in assay [1] (at 50.0 µM), 89.5% (active); in assay [2] (setting [7]), 23%; in assay [2] (setting [8]), 99% (active); in assay [2] (at 50.0 µM) it was 92% (active). Further, the growth inhibition was 35% in assay [3] (setting [7]); 99% (active) in assay [3] (setting [8]); 90.6% (active) in assay [3] (at 50.0 µM); 21% in assay [4] (setting [7]); 99% (active) in assay [4] (setting [8]); 88% (active) in assay [4] (at 50.0 µM). The growth inhibition is 29% in assay [5] (setting [7]); 99% (active) in assay [5] (setting [8]); 89.8% (active) in assay [5] (at 50.0 µM); 27% in assay [6] (setting [7]); 99% (active) in assay [6] (setting [8]); 86% (active) in assay [6] (at 50.0 µM).
As to `Cc1nc(N2N=C(c3ccc(Cl)cc3)CCC2=O)sc1[N+](=O)[O-]`, the growth inhibition in assay [1] (setting [7]) was 10%; in assay [1] (setting [8]), 85% (active); in assay [1] (at 50.0 µM) it was 85% (active); in assay [2] (setting [7]), 13%; in assay [2] (setting [8]) it was 65%; in assay [2] (at 50.0 µM), 86.5% (active). The growth inhibition in assay [3] (setting [7]) is -1%; in assay [3] (setting [8]), 71% (active); in assay [3] (at 50.0 µM), 83.7% (active); in assay [4] (setting [7]) it was 12%; in assay [4] (setting [8]) it was 46%; in assay [4] (at 50.0 µM) it was 82% (active). Further, the growth inhibition in assay [5] (setting [7]) is 10%; in assay [5] (setting [8]) it was 88% (active); in assay [5] (at 50.0 µM), 84% (active); in assay [6] (setting [7]), -12%; in assay [6] (setting [8]) it was 92% (active); in assay [6] (at 50.0 µM) it was 65.2%.
As for `CCCCCCCCCCCCCCCCNC(=S)N/C=C(/C#N)C(=O)OC`, the growth inhibition in assay [1] (setting [7]) was 78% (active); in assay [1] (setting [8]), 99% (active); in assay [1] (at 50.0 µM) it was 99% (active); in assay [2] (setting [7]), 89% (active); in assay [2] (setting [8]), 99% (active); in assay [2] (at 50.0 µM), 99.2% (active). Further, the growth inhibition is 39% in assay [3] (setting [7]); 99% (active) in assay [3] (setting [8]); 99.2% (active) in assay [3] (at 50.0 µM); 67% in assay [4] (setting [7]); 98% (active) in assay [4] (setting [8]); 98.8% (active) in assay [4] (at 50.0 µM). For the same molecule, the growth inhibition in assay [5] (setting [7]) is 99% (active); in assay [5] (setting [8]), 99% (active); in assay [5] (at 50.0 µM), 99.4% (active); in assay [6] (setting [7]) it was 57%; in assay [6] (setting [8]), 99% (active); in assay [6] (at 50.0 µM), 99.2% (active).
For the molecule `O=C1NC(=O)/C(=C/C=C/c2ccccc2)S1`, the growth inhibition in assay [1] (setting [7]) was 19%; in assay [1] (setting [8]), 91% (active); in assay [1] (at 50.0 µM), 40.9%; in assay [2] (setting [7]), 13%; in assay [2] (setting [8]), 73% (active); in assay [2] (at 50.0 µM), 25.9%. The growth inhibition is 25% in assay [3] (setting [7]); 98% (active) in assay [3] (setting [8]); 47.8% in assay [3] (at 50.0 µM); 27% in assay [4] (setting [7]); 63% in assay [4] (setting [8]); 77.4% (active) in assay [4] (at 50.0 µM). In addition, the growth inhibition is 61% in assay [5] (setting [7]); 99% (active) in assay [5] (setting [8]); 48.1% in assay [5] (at 50.0 µM); 26% in assay [6] (setting [7]); 94% (active) in assay [6] (setting [8]); 90.2% (active) in assay [6] (at 50.0 µM).
